# Assay outcomes (PubChem BioAssay)
# CYP2C9 inhib = human CYP2C9 inhibition; CYP2C9 Supersomes, luciferin-H conversion, luminescence; inhibition, % at 5 µM; 96,000 tested, 20% active; AID 777;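 active means blocking of liver enzyme CYP2C9 beyond about 50% at 5 µM, limit read from the data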
# Target sequence (P11712 whole entry, looked up): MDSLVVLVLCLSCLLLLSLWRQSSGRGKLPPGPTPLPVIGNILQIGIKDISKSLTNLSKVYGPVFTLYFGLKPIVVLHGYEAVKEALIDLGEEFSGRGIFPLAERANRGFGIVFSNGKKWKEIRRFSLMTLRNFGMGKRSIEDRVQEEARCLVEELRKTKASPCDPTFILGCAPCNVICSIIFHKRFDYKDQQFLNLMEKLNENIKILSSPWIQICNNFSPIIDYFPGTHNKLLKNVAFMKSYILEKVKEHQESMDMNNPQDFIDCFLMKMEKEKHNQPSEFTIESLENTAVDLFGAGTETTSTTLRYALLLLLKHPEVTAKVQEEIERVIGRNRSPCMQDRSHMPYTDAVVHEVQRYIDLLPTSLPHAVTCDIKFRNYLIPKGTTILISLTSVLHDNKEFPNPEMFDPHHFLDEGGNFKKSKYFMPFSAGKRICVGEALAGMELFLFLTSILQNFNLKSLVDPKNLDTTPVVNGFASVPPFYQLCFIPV
# CYP2C19 inhib = human CYP2C19 inhibition | P33261 | 96,000 tested, 21% active | AID 778 | CYP2C19 Supersomes, luciferin-H EGE luminescence, 30 min | inhibition, % at 5 µM;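 active means CYP2C19 inhibition above a set limit at 5 µM in the primary screen, cut at about 50% in these data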;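 further: plate controls were negative control wells for no effect and 2.5 mM tranylcypromine positive control for full effect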
# CD11b adhes enh = enhancers of human CD11b/CD18 binding to fibrinogen; K562 CD11b/CD18 adhesion to fibrinogen, ATPlite luminescence; activation, % at 10 µM; 93,000 tested, 0.07% active; AID 1499;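 active means 10 µM primary screen giving 50% or more activity, confirmed by 40% or more on retest at that dose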
# CD11b adhes inh = CD11b/CD18-fibrinogen binding inhibition. P05107+P11215. K562 CD11b/CD18 adhesion to fibrinogen, ATPlite luminescence; Mn2+ added to activate the integrin. inhibition, % at 10 µM. 93,000 tested, 0.54% active;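 active means primary inhibition of 50% or more at 10 µM, then 40% or more on retest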
# CYP2C9 act = CYP2C9 (human) activation | P11712 | recombinant CYP2C9, luciferin-H conversion, luminescence; hits give high values; factor 1 = untreated enzyme, 0 = blocked | activation factor at 5 µM | 96,000 tested, 1.4% active | AID 1024;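 active means activation factor of 2 or more for CYP2C9 at a 5 µM dose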;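 further: 0 = sulfaphenazole-blocked wells and 1 = vehicle-only wells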
# CYP2C19 act = increases human CYP2C19 enzyme activity. P33261. recombinant CYP2C19, luciferin-H EGE luminescence; hits give high values; 0 = fully inhibited enzyme, 1 = untreated enzyme. activation factor at 5 µM. 96,000 tested, under 10 active;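 active means activation factor of at least 2 at 5 µM in the primary screen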;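 further: 0 = wells with 2.5 mM tranylcypromine and 1 = vehicle-only wells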
# * marks the source's active call; other numbers are inactive results; . = not tested or not shown. This is a sample that favours compounds with a hit; in the whole collection about 28% have one here.
SMILES,CYP2C9 inhib,CYP2C19 inhib,CD11b adhes enh,CD11b adhes inh,CYP2C9 act,CYP2C19 act
C#CCSc1nnc(CSc2nc3ccccc3s2)n1-c1ccccc1,99*,85*,0,12,0,0.1
O=C(CCCCCn1c(=O)[nH]c2ccccc2c1=O)N1CCN(Cc2ccc3c(c2)OCO3)CC1,80*,65*,2,9,0.2,0.4
Cc1nnc(C)n1/N=C/C=C/c1ccccc1,3,7,2,3,1,0.9
COc1ccc(-c2csc(N(CCCN3CCOCC3)C(=O)c3ccco3)n2)cc1,41,20,2,8,0.6,0.8
C/C(=N\NS(=O)(=O)c1ccc(C)cc1)c1ccc(Br)s1,71*,58*,1,-2,0.3,0.4
CCOc1ccc(S(=O)(=O)c2c(C(=O)c3ccccc3)cnc3cc4c(cc23)OCCO4)cc1,.,.,4,5,.,.
O=C(Cn1ccc2ccccc2c1=O)N1CCN(c2cccc(Cl)c2)CC1,-48,-9,.,.,1.5,1.1
Cc1oc2c(C)c3oc(=O)c4c(c3cc2c1C)CCCC4,50*,96*,-1,-4,0.5,0
COc1ccc(CNC(=O)c2ccccc2SC)cc1,20,90*,1,-2,0.8,0.1
CCOc1ccc(OCC)c(NC(=O)CN2CCC(NC(=O)c3cccc(F)c3)CC2)c1,68*,74*,-5,-2,0.3,0.3
CCOc1ccc(NC(=O)Cn2nnc(-c3ccccc3NC(=O)c3cccs3)n2)cc1,50*,19,-4,-19,0.5,0.8
COC(=O)c1ccc2c(c1)SC1=C(CCCC1=O)N2,20,83*,4,14,0.8,0.2
Cc1nc(SCC(=O)NC(C)(C#N)C2CC2)c2c(-c3cccs3)csc2n1 (configuration not stated),.,.,1,33,.,.
Cc1cc(C)nc(NC(=O)CSc2nc3cc(Cl)ccc3s2)n1,-167,-1,14,-5,2.7*,1
O=P(O)(CCCCP(=O)(O)CCc1ccccc1)CCc1ccccc1,-12,-14,-2,-8,1.1,1.1
CC(=O)Nc1ccc(N2CCCCC2)c(C(=O)Nc2cccc(C)c2)c1,57*,50*,3,-3,0.4,0.5
CCOC(=O)C1=C(C)OC(N)=C(C#N)C1c1c(C)nn(-c2ccccc2)c1Cl (configuration not stated),74*,83*,1,-10,0.3,0.2
CC(C)CCNC(=O)C(C)N(Cc1ccc(F)cc1)C(=O)c1ccc(CN2CCCCC2)o1 (configuration not stated),32,34,2,-20,0.7,0.7
Cc1nn(-c2ccccc2)c2sc(C(=O)OCC(=O)N3CCCCC3)cc12,-5,-2,-3,-3,1,1
Cc1ccc(CNC(=O)C2CCC(=O)N2C2CCCCC2)cc1 (configuration not stated),-2,32,.,.,1,0.7
CCCNC(=O)NS(=O)(=O)c1cnccc1Sc1ccc(Cl)c(Cl)c1,45,-1,.,.,0.5,1
CC1(C(=O)NC2CCCC2)CCC(=O)N1Cc1ccccc1Cl (configuration not stated),-125,14,0,-10,2.3*,0.9
Cc1cc(NCCCn2ccnc2)n2nc(C)c(-c3ccccc3)c2n1,88*,90*,-3,2,0.1,0.1
CC(=O)Nc1ccc(S(=O)(=O)N2C3CCCC2CC(NC(=O)C2CCCCC2)C3)cc1 (configuration not stated),27,14,-2,7,0.7,0.9
COCCCn1c(SCc2ccccc2)nc2cc(OC)c(OC)cc2c1=N,64*,54*,.,.,0.4,0.5
COc1cc(S(=O)(=O)Nc2ccccc2C)ccc1Cl,-98,100*,-1,15,2*,0
Cc1ccc(C)c(NC(=O)C2CC3c4ccccc4C2c2ccccc23)c1 (configuration not stated),32,24,.,.,0.7,0.8
